From PubChem BioAssay (Tox21)
Unmarked numbers belong to inactive results. Active and inactive are the calls of the source. The call rests on the fitted dose curve; in most records, active means well fitted curve in the direction sought with a large enough effect in the repeat runs; inconclusive means weak or mixed curves; inactive means flat fitted curve, though single readings scatter.

Test: qHTS assay to test for compound auto fluorescence at 460 nm (blue) in HepG2 cell free culture (AID 720685)
Details: Cell-free culture medium, blue autofluorescence 405/460 nm; series mostly up to 91.3 µM
Outline: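 Cell-free plates of MEM plus 10% FBS received 23 nL compound or DMSO vehicle; blue-channel (405/460 nm) intensity scored against triamterene as reference fluorophore.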
On the % scale 0 is the no-effect control and ±100 the full control effect.

SMILES	outcome	fluorescence, % of fluorescent control
CO[C@@]1(NC(=O)CSCC#N)C(=O)N2C(C(=O)O)=C(CSc3nnnn3C)CS[C@@H]21	inactive	–
Nc1ccc(Oc2ccc(N)c(N)c2)cc1	inactive	–
CCOc1ccc(NS(=O)(=O)c2ccc(N)cc2)nn1	inactive	–
C=CCCC=C	inactive	–
Nc1cccc(S(=O)(=O)O)c1	inactive	–
CC(CNC1CCCCC1)OC(=O)c1ccccc1 (stereo not drawn)	–	-0.0346% [at 18.6 µM]
C1CCOC1	inactive	–
Cc1c(-c2ccccc2)oc2c(C(=O)OCCN3CCCCC3)cccc2c1=O	–	-0.115% [at 18.6 µM]
CCCCC1CCC(=O)O1 (stereo not drawn)	inactive	–
CCCN(CCC)C(=O)C(CCC(=O)O)NC(=O)c1ccccc1 (stereo not drawn)	inactive	–
CCN(CC)CCOc1ccc(Cc2ccccc2)cc1	inactive	–
CCCCCCCCCCCCCCCCOP(=O)([O-])OCC[N+](C)(C)C	inactive	–
COc1ccc2nc(NC(=O)Nc3ccccc3)sc2c1	inactive	–
O=C(O)C(=O)Cc1c[nH]c2ccccc12	inactive	–
O=C(CC(=O)C(F)(F)F)c1ccccc1	inactive	–
CCCCOc1cc(C(=O)NCCN(CC)CC)c2ccccc2n1	–	0.0544% [at 18.6 µM]
Cc1ncc(CO)c(CN)c1O	inactive	–
CCC/C=C/CO	inactive	–
COC(=O)C(C)O (stereo not drawn)	inactive	–
CCc1nnc(NS(=O)(=O)c2ccc(N)cc2)s1	inactive	–
N#Cc1ccc(C(c2ccc(C#N)cc2)n2cncn2)cc1	inactive	–
O=C(O)[C@@H](O)[C@H](O)[C@H](O)[C@@H](O)C(=O)O	inactive	–
Cc1cc(S(=O)(=O)O)c(N)cc1Cl	inactive	–
